Screens deposited in PubChem BioAssay by several laboratories.
This is a sample that favours compounds with a hit; in the whole collection about 27% have one here.
Cav32 inh: human Cav3.2 channel inhibition, primary screen; O95180; Cav3.2-expressing cells, Fluo-4 calcium fluorescence FDSS; stronger effect = lower value; B-score at 10 µM; 100,000 compounds, 4% hits;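 active means single-dose well whose peak fluorescence ratio is a statistical outlier from its plate by either plate-standardised score or position-corrected B-score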
CYP2C9 act: activators of human CYP2C9 | activation factor at 5 µM | P11712 | recombinant CYP2C9, luciferin-H conversion, luminescence; stronger effect = higher value; factor 1 = untreated enzyme, 0 = blocked | 96,000 compounds, 1.4% hits | AID 1024;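 active means activation factor of 2 or more for CYP2C9 at a 5 µM dose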;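 further: 0 = sulfaphenazole-blocked wells and 1 = vehicle-only wells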
PTK2B oligo ant: antagonists of human Pyk2 oligomerization; Q14289; Q293 cells, Pyk2 FERM NanoBiT luminescence; stronger effect = lower value; z-score (the deposit names both 25 µM and 10 µM); 99,000 compounds, 0.83% hits;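 active means Z-score of -3 or lower, scaled per plate to the spread of control and sample wells; inactive means z-score above -3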;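 further: negative z-score means lost luminescence so less FERM oligomerization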
CYP2C19 inhib: inhibitors of human CYP2C19; P33261; CYP2C19 Supersomes, luciferin-H EGE luminescence, 30 min; inhibition, % at 5 µM; 96,000 compounds, 21% hits;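 active means CYP2C19 inhibition above a set limit at 5 µM in the primary screen, cut at about 50% in these data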;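 further: plate controls were negative control wells for no effect and 2.5 mM tranylcypromine positive control for full effect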
CYP2C9 inh: inhibitors of human CYP2C9; P11712; CYP2C9 Supersomes, luciferin-H conversion, luminescence; inhibition, % at 5 µM; 96,000 compounds, 20% hits; AID 777;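 active means blocking of liver enzyme CYP2C9 beyond about 50% at 5 µM, limit read from the data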
CYP2C19 act: increases human CYP2C19 enzyme activity. recombinant CYP2C19, luciferin-H EGE luminescence; stronger effect = higher value; 0 = fully inhibited enzyme, 1 = untreated enzyme. activation factor at 5 µM. 96,000 tested, under 10 active;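 active means activation factor of at least 2 at 5 µM in the primary screen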;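 further: 0 = wells with 2.5 mM tranylcypromine and 1 = vehicle-only wells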
* hit, by the source's call; . = not tested or not shown.

SMILES | Cav32 inh | CYP2C9 act | PTK2B oligo ant | CYP2C19 inhib | CYP2C9 inh | CYP2C19 act
COc1cccc(-c2nc(N3CCN(c4ccccc4)CC3)c3ccccc3n2)c1O | 0.21 | 0.4 | -0.46 | 21 | 55* | 0.8
CCn1c(SCc2nc3ccccc3[nH]2)nnc1-c1cccnc1 | -0.017 | 1.3 | 0.74 | 78* | -32 | 0.2
CC(=O)Nc1cccc(C(=O)Nc2ccccc2C(=O)O)c1 | -0.77 | 0.5 | -0.37 | -17 | 49 | 1.2
COc1cccc(-n2ccnc2SCC(=O)Nc2nccs2)c1 | -0.17 | 0.5 | 1.4 | 59* | 45 | 0.4
Cc1nnc(C)n1/N=C/C=C/c1ccccc1 | 0.24 | 1 | 1.5 | 7 | 3 | 0.9
CC(=O)N(c1ccc(N(C(C)=O)S(=O)(=O)c2cccs2)cc1)S(=O)(=O)c1cccs1 | 0.41 | 0.3 | 0.3 | 22 | 73* | 0.8
COC/C=C/C1=CC2=CC(=O)C(C)(O)C(=O)C2=CO1 (centres undefined) | 0.61 | . | . | . | . | .
CC(C)(Oc1cccc2ccccc12)C(=O)O | 0.42 | 1 | 1.6 | 5 | 4 | 1
O=C(O)c1cc(Cl)c2ccccc2c1O | -6.7* | 0.2 | 0.17 | 20 | 79* | 0.8
Cc1onc(-c2ccccc2)c1C(=O)Nc1sc2c(c1C(N)=O)CCC2 | -0.31 | 0.6 | -0.03 | 48 | 43 | 0.5
CSc1nc(C)c2cc(C)oc2n1 | -1 | 1.2 | 1.6 | -14 | -19 | 1.1
CCOC(=O)N1CCN(C(=O)CSc2nc3c(cnn3-c3ccc(C)cc3)c(=O)[nH]2)CC1 | 1.4 | . | . | . | . | .
Cc1ccc2cc(CN(Cc3ccco3)C(=O)NC3CCCCC3)c(=O)[nH]c2c1C | -4.4* | . | -1.5 | . | . | .
O=C(CSC1=NC(=O)C(Cc2ccccc2)C(=O)N1)NC1CCCCC1 (centres undefined) | 0.56 | 0.8 | 0.36 | 30 | 25 | 0.7
C/C(=N\NC(=O)c1c(Cl)c(C)nn1C)c1ccc(NC(=O)COc2ccc(Cl)cc2C)cc1 | -0.4 | 0.3 | 1.1 | 42 | 66* | 0.6
O=C(CN1C(=O)COc2ccccc21)N1CCc2ccccc2C1 | 0.58 | . | 0.47 | . | . | .
CCCCC(=O)Nc1cccc2c1C(=O)N(c1ccccc1)C2=O | -0.82 | 0.3 | -1.2 | 51* | 67* | 0.5
CCC(C)(C)n1nnnc1C(c1ccncc1)N1CCC(Cc2ccccc2)CC1 (centres undefined) | -3.7* | 0.1 | -3.1* | 90* | 91* | 0.1
COc1ccccc1NC(=O)COc1ccccc1 | -0.023 | 1.6 | -0.04 | 46 | -59 | 0.5
COc1ccc(CCNC(=O)c2ccncc2)cc1OC | 0.02 | 0.6 | -0.04 | 64* | 43 | 0.4
CCOC(=O)c1nnn(-c2nonc2N)c1CN(CC)CC | 0.007 | 1 | -0.45 | 36 | 2 | 0.6
N/C(Cc1ccc(Cl)cc1Cl)=N\OC(=O)c1cccs1 | -3.5 | 0.6 | 1.1 | 54* | 44 | 0.5
CCC(C)(C)C(=O)Nc1ccc(OC)cc1[N+](=O)[O-] | 1.8 | 0.9 | 0.43 | 28 | 9 | 0.7
S=C1NC[C@H](c2ccccc2)N1CC1CCCCC1 | 0.18 | . | . | . | . | .
Cc1ccc(-n2c(SCC(=O)Nc3cc(C)on3)nc3ccccc3c2=O)cc1 | -1.6 | 1 | 1.5 | 2 | 3 | 1
SMILES | Cav32 inh | CYP2C9 act | PTK2B oligo ant | CYP2C19 inhib | CYP2C9 inh | CYP2C19 act
CN1C(=O)C2(NCCc3c2[nH]c2ccccc32)c2ccccc21 (centres undefined) | 0.71 | 0.9 | -0.13 | 81* | 15 | 0.2
Cc1ccnc(NC(=O)Nc2ccc(F)cc2)c1 | 0.61 | 0.7 | -0.87 | 18 | 27 | 0.8
Nc1nonc1C(=O)OCC(=O)N1CCOCC1 | 0.44 | 1 | 0.85 | -3 | 2 | 1
NC(=O)CN(c1ccccc1)C1SC(=O)N(Cc2ccccc2)C1=O (centres undefined) | -1.1 | 0.9 | 1.1 | 52* | 14 | 0.5
O=C(Cn1nc(Cc2ccncc2)c2ccccc2c1=O)N1CCN(C(=O)c2ccco2)CC1 | 0.57 | 0.4 | . | 34 | 64* | 0.7
Cc1ccc(-n2nnnc2SCc2ccccn2)cc1C | 0.15 | 1 | -0.82 | 57* | 1 | 0.4
C=CC(C)(C)c1cc2cc3ccoc3cc2oc1=O | -2 | . | . | . | . | .
